Hit rate of the full screen: of about 410,000 compounds, about 6,400 (1.6%) were called active. About 20% were inconclusive and are not listed. For the sample, actives were picked, then their nearest neighbours and some compounds at random. Unmarked numbers belong to inactive results. Calls follow the shape of the dose curve; as a rule, active = well fitted inhibition curve with a large enough effect; inconclusive = small, poorly fitted or top-dose-only effect; inactive = no such curve, though single readings can be large or run the other way.
Each compound was assayed against Glucagon-like peptide 1 receptor (Homo sapiens) (UniProt P43220) (assay: qHTS of GLP-1 Receptor Inverse Agonists (Inhibition Mode)). Conditions: HEK293 GLP-1R CRE-luciferase, luminescence, 24 h, GLP-1R form is constitutively active; series mostly up to 38.3 µM; activity change, negative = inhibition: at the top concentration.
Sequence of Glucagon-like peptide 1 receptor (Homo sapiens) (P43220 whole entry, looked up): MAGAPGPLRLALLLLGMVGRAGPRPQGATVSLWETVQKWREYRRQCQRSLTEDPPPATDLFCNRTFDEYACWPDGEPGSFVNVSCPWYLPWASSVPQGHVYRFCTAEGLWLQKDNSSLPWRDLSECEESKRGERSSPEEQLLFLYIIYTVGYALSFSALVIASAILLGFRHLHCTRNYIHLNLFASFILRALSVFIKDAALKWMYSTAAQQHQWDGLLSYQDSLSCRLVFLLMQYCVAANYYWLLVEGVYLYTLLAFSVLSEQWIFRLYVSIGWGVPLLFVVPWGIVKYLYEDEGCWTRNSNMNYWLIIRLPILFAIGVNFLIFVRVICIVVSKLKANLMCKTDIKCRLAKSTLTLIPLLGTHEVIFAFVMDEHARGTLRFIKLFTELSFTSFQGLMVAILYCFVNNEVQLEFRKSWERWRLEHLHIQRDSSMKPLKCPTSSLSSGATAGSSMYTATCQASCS
Outline: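 Stable HEK293 clone (constitutively active GLP-1R + cAMP-response luciferase); 200 cells/uL plated, 12 h pre-culture, compound 24 hr, 37 deg C/5% CO2; detection reagent 12 min RT; luminescence.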
% is scaled to controls: 0 for no effect and ±100 for the full control effect; potency is read from the fitted curve at half-maximal effect.
Also: nearly all actives have a fitted effect of over 55% in size.

Row | SMILES | activity change, negative = inhibition | Potency
1 | COc1ccc(NC(=O)COC(=O)C2COc3ccccc3O2)cc1 (centres undefined) | -0.299% | 
2 | Nc1nonc1-n1nnc(C(=O)N/N=C/c2c[nH]c3ccccc23)c1-c1ccccc1 |  | 12.6 µM (active)
3 | CC1CCC2(CC1)N=C(c1ccccc1)C(=O)N2CC(=O)Nc1ccc(F)c(Cl)c1 (centres undefined) |  | 10 µM (active)
4 | COc1ccc(NC(=O)C2(C)Cc3c(-c4ccc(C(N)=O)cc4)ccnc3O2)cc1 (centres undefined) | 22.9% | 
5 | COc1ccc(NC(=O)c2cc(-c3ccc(C)o3)nc3ccccc23)cc1 | -24.4% | 
6 | OC(COc1ccc2c(c1)CCC2)CN1CCN(c2cccc(Cl)c2)CC1 (centres undefined) |  | 10 µM (active)
7 | O=C(COc1ccc(S(=O)(=O)N2CCCC2)cc1[N+](=O)[O-])N1CCCCC1 | 14.7% | 
8 | COc1ccc(CN(C)C(=S)Nc2ccc(Cl)cc2Cl)cc1 |  | 7.08 µM (active)
9 | CCOc1ccccc1-c1cc(C(=O)N2CCOCC2)c2ccccc2n1 | -1.25% | 
10 | CCc1nc2ccc(C(=O)N3CCC(O)(Cc4ccccc4)CC3)cn2c1N(C)C(=O)Cc1ccccc1 | -20% | 
11 | CC(=O)N1Cc2cc(C(=O)NCc3cccc(F)c3)nc(-c3cccc(C4=CCCC4)c3)c2[C@H]1CCO | -8.88% | 
12 | CC1(C(=O)NS(=O)(=O)c2cccc(F)c2)CCN1C(=O)c1cccc2ccccc12 (centres undefined) | 25.7% | 
13 | COc1cccc2sc(N(CCCN(C)C)C(=O)C(c3ccccc3)c3ccccc3)nc12 |  | 5.62 µM (active)
14 | O=C(OCc1ccccc1)N1CCC2CC1c1cc(N3CCN(S(=O)(=O)c4cc(Cl)cc(Cl)c4)CC3)ccc12 (centres undefined) | -0.327% | 
15 | COc1ccc(C(=O)OCC(=O)N2CC(=O)Nc3ccccc32)cc1Br | 17.7% | 
16 | CC(=O)N1C[C@@H](CO)[C@@H](N(C)C(=O)c2ccco2)C[C@H]1c1ccccc1 | 17.5% | 
17 | COc1ccc(S(=O)(=O)NC(=O)C2(C)CCN2C(=O)c2ccccc2CCc2ccccc2)cc1 (centres undefined) | -12.1% | 
18 | COc1ccccc1N1CCN(S(=O)(=O)CCNC(=O)COc2ccc(F)cc2)CC1 | -20.4% | 
19 | COc1ccccc1N1CCC(N2CCN(CC(C)(C)C)C(CCO)C2)CC1 (centres undefined) | -20% | 
20 | CC1CCc2noc(NC(=O)c3ccc([N+](=O)[O-])cc3)c2C1 (centres undefined) | -25.2% | 
21 | Cc1cccc(N2CC(C(=O)Nc3ccccc3N3CCCC3)CC2=O)c1C (centres undefined) | -14% | 
22 | Cc1cccc(Nc2nc(-c3ccccc3)cs2)n1 |  | 3.16 µM (active)

Row | SMILES | activity change, negative = inhibition | Potency
23 | COc1cnn(-c2ccc([N+](=O)[O-])cc2)c(=O)c1Cl | 16% | 
24 | COc1ccc(CN2C(=O)C(CC(=O)NCCN3CCOCC3)CC(C(=O)N(C(C)C)C(C)C)=C2C)cc1 (centres undefined) | 14.3% | 
25 | O=C(Nc1nc2c(s1)CCCC2)c1ccccc1F |  | 4.47 µM (active)
26 | CCC(=O)Nc1ccc(C(=O)N2CCN(C(=O)c3ccco3)CC2)cc1 | 9.34% | 
27 | O=[N+]([O-])c1ccc(C(S(=O)(=O)Cc2ccccc2)S(=O)(=O)Cc2ccccc2)cc1 |  | inactive
28 | NS(=O)(=O)c1ccc(CCNC(=O)c2ccc(Cl)c(S(=O)(=O)N3CCCCCC3)c2)cc1 | -24.7% | 
29 | Cc1nc(C(F)(F)F)ccc1C(=O)N1CCC1(C)C(=O)NS(=O)(=O)c1ccc(F)cc1F (centres undefined) | 4.33% | 
30 | COc1ccc(CNC(=O)[C@H](Cc2c[nH]c3ccccc23)NC(C)=O)cc1OC | 11% | 
31 | Cc1ccc(NC(=O)COC(=O)C2CC2)cc1S(=O)(=O)N1CCOCC1 | -1.9% | 
32 | C/C(COc1ccccc1)=N\NC(=O)c1nnn(-c2nonc2N)c1-c1ccc(C)cc1 | 29.9% | 
33 | CN1CCN(CCCNC(=O)c2cc3c(=O)oc4ccccc4c3s2)CC1 | 0.453% | 
34 | Cc1cccc(C(=O)NC(=S)N(C)C2CCCCC2)c1 | -23.1% | 
35 | CC1(C(=O)NS(=O)(=O)c2cccs2)CCN1C(=O)Cc1ccc(-c2ccccc2)cc1 (centres undefined) | -22.6% | 
36 | CC(NC(=O)CCc1cn(Cc2ccccc2Cl)c2ccccc12)c1ccccc1 (centres undefined) | -8.72% | 
37 | CC1(C)CC(=O)C=C(c2ccc(COC(=O)c3cc(F)cc(F)c3)cc2)C1=O |  | inactive
38 | CCN1CCCC1CNC(=O)c1ccc2c(c1)NC(=O)/C(=C\c1ccccc1F)S2 (centres undefined) |  | 11.2 µM (active)
39 | CCCCc1ccc(S(=O)(=O)NC(=O)C2(C)CCN2C(=O)c2ccccc2)cc1 (centres undefined) | -4.38% | 
40 | Cc1noc(C)c1C(=O)N1CCC1(C)C(=O)NS(=O)(=O)c1ccc(C#N)cc1 (centres undefined) | 15.3% | 
41 | Cc1ccc(/C=C2\SC(=S)N(CCC(=O)Nc3ccc(O)cc3)C2=O)cc1 | -7.25% | 
42 | Cc1nccn1-c1ccc(NC(=O)[C@H]2O[C@@H](n3cnc4c(N)ncnc43)[C@H](O)[C@@H]2O)cc1 | 32.2% | 
43 | Cc1cccc2nc(-c3ccc(Cl)s3)c(Nc3ccc4c(c3)OCCO4)n12 |  | 10 µM (active)
44 | CC(NC(=O)CN1CCN(Cc2ccc(Cl)cc2)C1=O)c1ccc2c(c1)OCCO2 (centres undefined) | -23.5% | 

Row | SMILES | activity change, negative = inhibition | Potency
45 | CC1CCCN(CC(O)COCc2ccccc2)C1 (centres undefined) | -6.19% | 
46 | Cc1ccccc1OCC(=O)Nc1ccc(S(=O)(=O)N2CCOCC2)cc1 | 0.83% | 
47 | CCCCn1nnnc1C(c1ccccc1)N1CCN(c2ccccc2OC)CC1 (centres undefined) | -26.8% | 
48 | Cc1ccc(C(=O)NC(C)C(c2cccs2)N2CCOCC2)cc1C (centres undefined) | -10.4% | 
49 | CC(C)CC1C(=O)N(Cc2cn(CC3CCCCC3)nn2)CCS(=O)(=O)N1Cc1ccc(-c2ccc(Cl)cc2)cc1 (centres undefined) | -7.5% | 
50 | O=C1Nc2ccccc2-n2nnnc2C1N1CCN(c2cccc(C(F)(F)F)n2)CC1 (centres undefined) | -22% | 
51 | Cn1c2ccccc2c2c(C(=O)N3CCN(c4ccc(F)cc4)CC3)cn(C3CCCC3)c(=O)c21 |  | 10 µM (active)
52 | Oc1ccc2nc(Cc3ccccc3)[nH]c2c1 | 7.71% | 
53 | Cc1ccc2cccc([N+](=O)[O-])c2n1 | 8.75% | 
54 | C[C@@H]1CN([C@@H](C)CO)C(=O)c2c(c3ccccc3n2C)-c2ccccc2CO[C@H]1CN(C)C(=O)C1CC1 | -23% | 
55 | Cc1ccc(C)c(NC(=S)NNC(=S)Nc2ccc(C(C)C)cc2)c1 |  | 3.55 µM (active)
56 | CC(C)NC(=O)C1(C)CCCCN1Cc1cccc(C(F)(F)F)c1 (centres undefined) | 1.63% | 
57 | O=C(Nc1nnc(-c2ccc(F)cc2)s1)c1c(F)cccc1Cl | -21.4% | 
58 | COc1ccc2c(c1)CCCO[C@]21O[C@H](CCO)C[C@H](O)[C@H]1O | -1.05% | 
59 | O=C(COc1ccc(Cl)cc1)N(Cc1ccco1)Cc1ccco1 |  | 10 µM (active)
60 | CCN(CCN(C)C)C(=O)c1ccc2nc(C)c(N(C)C(=O)CCc3ccccc3)n2c1 | 12.2% | 
61 | CCOC(=O)N1CCN(Cc2nc(Cc3cccc(C(F)(F)F)c3)no2)CC1 | -5.14% | 
62 | CCOC(=O)C1=CC[C@@H](c2ccncc2)N(S(=O)(=O)c2ccc(C)cc2)C1 | -10.5% | 
63 | CCOC(=O)[C@]12CCC=C1N(Cc1ccccc1)C(=O)[C@H](CC(=O)N1CCCC1)C2 | 13.6% | 
64 | Cc1ccc(C(=O)Nc2c(-c3ccccc3)[nH][nH]c2=O)cc1 | 8.15% | 
